# In PubChem BioAssay (Tox21):
# Active and inactive are the calls of the source. The call rests on the fitted dose curve.
# Assay: G protein-coupled receptor (GPCR) small molecule agonists, calcium flux assay: HEK293 wild type cell line counter screen (AID 1920065)
# Conditions: HEK293 WT calcium flux, fluorescence, agonist mode; series mostly up to 57.6 µM; activation: at the top concentration
# Description: U.S. Tox21 Program National Center for Advancing Translational Sciences [NCATS] Division of Preclinical Innovation [DPI] U.S. Environmental Protection Agency [EPA] National Institutes of Environmental Health Sciences [NIEHS] National Toxicology Program [NTP] U.S. Food and Drug Administration [FDA] Assay overview: The increased intracellular calcium release that occurred upon G protein-coupled receptor (GPCR) activation led to the frequent use of calcium flux assays to detect GPCR activation. For the purpose of studying and screening compounds that may activate GPCR, receptor-overexpressing models were typically generated using Hek293 wild-type (WT) cells. In order to eliminate the compounds that may have induced calcium release for non-specific activation, a counter-assay utilizing calcium flux on Hek293 WT cells was performed. The data were formulated in order to serve as a control for any calcium flux detection utilizing Hek293 cells with either GPCR overexpression or gene modification. The procurement of Hek293 WT cells from ATCC. Fluorescence intensity can be utilized to determine the activation of the compound in a calcium flux assay. As a counter control, this cell line was utilized to screen the Tox21 10K compound library.
# Assay Protocol Summary: Hek293 cells were dispensed at 1500cells/4uL/well in 1536-well black wall/clear bottom plates using a multidrop dispenser. After the assay plates were incubated at a 37 C/5% CO2 incubator for 18 hours, 4 uL of Calcium Dye Solution was added to each well. The plates were incubated at 37 C for 1 hour. For agonist mode, 23 nL of compounds dissolved in DMSO, positive control (ATP) or DMSO only was transferred to the assay plate by a pin tool station. The fluorescence intensity in the plates was measured using FDSS 7000EX kinetic plate reader with a filter set of Ex/Em=480/540 for 3 min at 1 sec intervals. Each test compound was measured at 15 concentrations and in triplicates.
# On the % scale 0 is the no-effect control and ±100 the full control effect.
row,SMILES,activation
1,OCC(O)c1ccccc1 (stereo not given),0.0555% (inactive)
2,COc1cnc(NS(=O)(=O)c2ccc(N)cc2)nc1,-0.819% [at 26.5 µM] (inactive)
3,O=C(CCN1CCC(c2ccccc2)C1)c1ccc2c(c1)OCCO2 (stereo not given),0.285% [at 26.5 µM] (inactive)
4,OCCC(O)CO (stereo not given),0.423% (inactive)
5,CC(C)(C)C(=O)Oc1ccc(S(=O)(=O)Nc2ccccc2C(=O)NCC(=O)O)cc1,-0.534% [at 26.5 µM] (inactive)
6,CN1CCC(=C2c3ccccc3C=Cc3ccccc32)CC1,-0.294% [at 26.5 µM] (inactive)
7,C/C=C\C/C=C/CCCCCCCCOC(C)=O,0.0462% (inactive)
8,CCN(CC)c1cccc(C)c1,0.685% (inactive)
9,CN(C)CCn1nnnc1SCC1=C(C(=O)O)N2C(=O)[C@@H](NC(=O)Cc3csc(N)n3)[C@H]2SC1,-0.0136% [at 26.5 µM] (inactive)
10,O=C(O)c1cn(C2CC2)c2cc(Cl)c(F)cc2c1=O,-0.0645% [at 26.5 µM] (inactive)
11,CC/C=C\CC/C=C/C(OCC)OCC,-0.224% (inactive)
12,Cc1cccc(Oc2ccccc2)c1,-0.234% (inactive)
13,CC1(C)S[C@@H]2[C@H](NC(=O)C(C(=O)O)c3ccccc3)C(=O)N2[C@H]1C(=O)O (stereo not given in full),-0.22% [at 26.5 µM] (inactive)
14,O=C(c1ccc(F)cc1)C1CCN(CCn2c(=O)[nH]c3ccccc3c2=O)CC1,0.395% [at 26.5 µM] (inactive)
15,CCc1ccc(CC)cc1,0.777% (inactive)
16,CO[Si](CCCS)(OC)OC,-0.0967% (inactive)
17,CCCCC(=O)O[C@]1(C(=O)CO)[C@H](C)C[C@H]2[C@@H]3CCC4=CC(=O)C=C[C@]4(C)[C@@]3(F)[C@@H](O)C[C@@]21C,-0.325% [at 26.5 µM] (inactive)
18,O=C(Oc1ccccc1)c1ccccc1C(=O)Oc1ccccc1,-0.386% (inactive)
19,CCCCCCCCOS(=O)(=O)O,-0.457% (inactive)
20,CC(C)(C)NCC(O)COc1cccc2c1C[C@H](O)[C@H](O)C2 (stereo not given in full),-0.178% [at 26.5 µM] (inactive)

row,SMILES,activation
1,CCCCCCCCCCCCCCCCCCO,-0.716% [at 26.5 µM] (inactive)
2,CNc1c2c(nn1C)CCCC2,2.19% [at 26.5 µM] (inactive)
3,CN(C)CCCN1c2ccccc2Sc2ccccc21,2.21% [at 26.5 µM] (inactive)
4,N#CSCC(=O)O,0.0811% [at 26.5 µM] (inactive)
5,OC[C@@H](O)C(O)[C@@H](O)CO (stereo not given in full),-0.177% (inactive)
6,CCOc1ccccc1O,-0.907% (inactive)
7,COC(=O)C(c1ccccc1Cl)N1CCc2sccc2C1 (stereo not given),-1.17% [at 26.5 µM] (inactive)
8,CC(C)(C)C(=O)O,-0.0819% (inactive)
9,CN1Cc2cc(C(=O)N3CCC(C4CCNCC4)CC3)ccc2N[C@@H](CC(=O)O)C1=O,-0.514% [at 26.5 µM] (inactive)
10,O=c1c(-c2ccccc2)c1-c1ccccc1,-0.0434% [at 26.5 µM] (inactive)
11,O=C(OCCCCCOC(=O)c1ccccc1)c1ccccc1,-0.228% (inactive)
12,CC(C)C[C@@H](N)C(=O)O,-0.27% [at 11.8 µM] (inactive)
13,C=C1CC[C@H](O)C/C1=C\C=C1/CCC[C@]2(C)[C@@H]([C@H](C)CCCC(C)C)CC[C@@H]12,0.295% (inactive)
14,c1cc[nH]c1,2.54% (inactive)
15,[Cl][Sc]([Cl])[Cl],0.394% (inactive)
16,COc1c(N2CCNC(C)C2)c(F)cc2c(=O)c(C(=O)O)cn(C3CC3)c12 (stereo not given),0.216% [at 26.5 µM] (inactive)
17,CN(C)CCOCCN(C)CCO,0.0156% (inactive)
18,CCC(C(=O)O)c1ccc(N2Cc3ccccc3C2=O)cc1 (stereo not given),-1.21% [at 26.5 µM] (inactive)
19,CCC(C)(CCC(C)C)C(=O)[O][Sn]([CH3])([CH3])[O]C(=O)C(C)(CC)CCC(C)C (stereo not given),1.01% (inactive)
20,O=C(O)c1ccc[n+]([O-])c1,3.01% [at 26.5 µM] (inactive)
